In PubChem BioAssay AID1359 (The Scripps Research Institute Molecular Screening Center, 2008):
“And” between values parts separate entries of the source, which are not always exact repeats. Identical values can stand only once. The whole screen tested about 220,000 compounds, of which about 970 (0.44%) were called active. The sample as a whole holds a higher share of actives than the screen did. A number with no mark means an inactive call. No stated cut-off is given here; in the data, active means activation above about 27%; inactive means the rest.

Target: Neuropeptide Y receptor type 2 (Homo sapiens) (UniProt P49146)
Sequence (P49146 whole entry, looked up): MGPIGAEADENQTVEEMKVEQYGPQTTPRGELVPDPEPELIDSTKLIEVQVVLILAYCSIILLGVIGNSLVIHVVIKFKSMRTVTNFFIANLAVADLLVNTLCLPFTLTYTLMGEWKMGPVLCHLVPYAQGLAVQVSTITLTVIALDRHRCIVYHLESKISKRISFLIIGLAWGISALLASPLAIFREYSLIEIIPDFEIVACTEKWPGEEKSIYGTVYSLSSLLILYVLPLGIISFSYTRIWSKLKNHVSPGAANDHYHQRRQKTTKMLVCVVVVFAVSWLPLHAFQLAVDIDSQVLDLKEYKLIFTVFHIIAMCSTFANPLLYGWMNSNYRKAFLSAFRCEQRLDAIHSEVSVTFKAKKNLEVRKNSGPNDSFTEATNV
Experiment: human Y2 receptor positive modulation or activation – cell-based, primary screen (AID 1359);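 further: cells stimulated with NPY near EC25 plus isoproterenol at EC100; 0% = vehicle plus submaximal agonist and 100% = vehicle plus saturating agonist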
Settings: cells expressing NPY-Y2, potentiator/agonist read-out; at 3.6 µM; active compounds read high

First: C=CCSc1nnc(NC(=O)c2ccc(NC(C)=O)cc2)s1
Second: CCSc1nnc(NC(=O)Cc2ccccc2OC)s1
The activation of the first is higher: -3.89% for the first, -5.68% for the second.

Compared with `Cc1nc2ccccc2c(C)c1C(=O)c1ccc(F)cc1`, `O=C(c1ccc(F)cc1)n1c(=S)nc2ccccn21` is higher in activation: -11.5% for the first, 3.79% for the second.

First: CCCC1OC23CCCCC2C(C#N)(C#N)C1(C#N)C(=N)O3 (stereo not drawn)
Second: O=C(NCC(O)c1ccc([N+](=O)[O-])cc1)C1CCCCC1 (stereo not drawn)
The activation of the first is higher: 7.5% for the first, -6.08% for the second.

Compared with `COCCCNC(NC(=O)c1ccc(C)cc1)C(Cl)(Cl)Cl` (stereo not drawn), `CCS(=O)(=O)N1CCCC(C(=O)NCc2ccc(C)cc2)C1` (stereo not drawn) is lower in activation: 15.8% for the first, 13% for the second.

Compared with `COc1ccc(C(=O)NC2(C(F)(F)F)NC(=O)N(CCCc3ccccc3)C2=O)c(OC)c1OC` (stereo not drawn), `CC(=O)C1C(c2cccc(Oc3ccccc3)c2)NC(=O)NC1(O)C(F)(F)F` (stereo not drawn) is higher in activation: -6.73% for the first, 6.91% for the second.

Going from `COc1ccccc1OCCNC(=O)c1cc([N+](=O)[O-])cc([N+](=O)[O-])c1` to `COc1cc(NC(=S)NCc2ccc(S(N)(=O)=O)cc2)cc(OC)c1`, the activation rises from -7.14% to 4.03%.

First: CC(O)CNCCOc1cccc(Oc2ccccc2)c1 (stereo not drawn)
Second: CN(C)CCCSc1ccccc1NC(=O)/C=C/c1ccccc1
The activation of the first is lower: -22.6% for the first, -11.2% for the second.

Going from `C=CCn1c(SCc2cccc(F)c2)nc2cc(C(=O)N3CCC(C(N)=O)CC3)ccc2c1=O` to `COc1cc(N2C(=O)c3ccccc3C2=O)c(Cl)cc1C(=O)OCC(=O)N1CCOCC1`, the activation falls from 8.55% to -10.6%.

First: O=C(NCCc1ccccn1)c1cc(-c2ccc(Cl)cc2)nc2ccccc12
Second: Cc1cc(C)cc(OCC(=O)NCc2cc(C)nc3ccccc23)c1
The activation of the first is lower: -15.9% for the first, -3.92% for the second.

Going from `O=C1c2ccccc2C(=O)c2c1cccc2N1CCN(CCO)CC1` to `O=c1cc(N2CCN(Cc3ccccc3)CC2)c(-c2ccccc2)n[nH]1`, the activation rises from 7.55% to 12.9%.

Going from `COc1ccc(NS(=O)(=O)c2cc(NC(=O)CC(=O)c3ccc([N+](=O)[O-])cc3)ccc2C)cc1` to `COC(=O)c1ccc(COc2ccc(/C=N/NC(=O)C(=O)Nc3ccc(OC)cc3)cc2OC)o1`, the activation rises from -11.2% to -3.63%.

First: CC(=O)C1C(c2ccc(Cl)cc2)NC(=O)NC1(O)C(F)(F)F (stereo not drawn)
Second: COc1ccc(/C(C)=N/Nc2cc(C(F)(F)F)ccc2Cl)c(OC)c1
The activation of the first is higher: -6.52% for the first, -10.5% for the second.

Going from `O=[N+]([O-])c1ccc(N2CCN(CC(O)COc3ccccc3)CC2)cc1` (stereo not drawn) to `OC(COCc1ccco1)CN1CCN(c2ccccc2)CC1` (stereo not drawn), the activation falls from -7.01% to -8.6%.

Compared with `COc1ccc(OCc2cn3c(C)cc(C)nc3n2)cc1`, `Cc1ccccc1Nc1c(-c2ccccc2)nc2ncccn12` is higher in activation: 1.94% for the first, 22.6% for the second.

Going from `CC1(C)CC(=O)C(N=Nc2c(F)cccc2F)=C(O)C1` to `CCOC12CC(C)(C)CC(C)(CC3=C1C(=O)CC(C)(C)C3)C2` (stereo not drawn), the activation falls from 19.3% to -1.87%.

Going from `Cc1nn(-c2ccccc2)c(C)c1/C=C/C(=O)OC(C)C(N)=O` (stereo not drawn) to `COc1ccc2c(c1)C(SCC(=O)NCc1ccccc1)CC(C)(C)O2` (stereo not drawn), the activation rises from -0.33% to 15.7%.

Going from `CC(C)(C)n1ncc2c(=O)n(Cc3ccc(Cl)cc3)cnc21` to `Cc1c(Cl)cccc1NC(=O)CSc1ccc(-c2cccnc2)nn1`, the activation rises from -23.4% to 2.4%.

First: O=C(Nc1cccc(-c2nc3ccccc3[nH]2)c1)c1ccc(C(=O)Nc2cccc(-c3nc4ccccc4[nH]3)c2)cc1
Second: Cc1cc(C)c(NC(=O)c2oc3ccccc3c2COc2ccccc2)c(C)c1
The activation of the first is higher: 0.29% for the first, -12.9% for the second.

Compared with `CCOC(=O)c1c(NC(=O)C2CCN(S(=O)(=O)c3ccc(Cl)cc3)CC2)sc2c1CCCC2`, `Cc1ccc(NS(=O)(=O)c2cccs2)cc1S(=O)(=O)N1CCCCCC1` is higher in activation: -5.8% for the first, 3.99% for the second.

Going from `NC(=O)c1ccc(N2CCOCC2)nc1` to `Cc1nc([N+](=O)[O-])cn1CC(=O)Nc1ccc2c(c1)OCO2`, the activation falls from -10.3% to -19.2%.

Compared with `C1CC1Cc1noc(CN2CCN(CC3CC3)CC2)n1`, `O=C(NCCCN1CCN(Cc2ccccc2)CC1)C1CCN(S(=O)(=O)N2CCCC2)CC1` is higher in activation: -4.58% for the first, 17.2% for the second.

First: CSc1nnc(SCc2nc3sc(C(=O)O)c(C)c3c(=O)[nH]2)s1
Second: CC(=O)N1C(=O)/C(=C2\SC(=S)N(NC(=O)c3ccc(O)cc3)C2=O)c2ccccc21
The activation of the first is higher: 1.67% for the first, -3.06% for the second.

Compared with `COC(=O)CSc1nc2c(c(C3CC=CCC3)c1C#N)CCC2` (stereo not drawn), `CC1CCCCC1NC(=O)/C(C#N)=C/C=C/c1ccccc1[N+](=O)[O-]` (stereo not drawn) is higher in activation: -6.44% for the first, -5.09% for the second.

First: Cc1ccccc1C(CC(=O)c1cccs1)C(C#N)C#N (stereo not drawn)
Second: CN(CCO)Cc1csc2ccc(Br)cc12
The activation of the first is higher: 4.09% for the first, -20.4% for the second.

With `CCN(C(=O)COc1cccnc1[N+](=O)[O-])C1CCS(=O)(=O)C1` (stereo not drawn) the activation was -0.31%.

In the case of `CCSc1nnc(NC(=O)c2ccc(C)cc2)s1`, the activation is reported as 31.6% (active).
With `COc1ccccc1OCCNCC(O)COc1cccc2[nH]c3ccccc3c12` (stereo not drawn) the activation was 99.4% (active) and 97.9% (active).
With `O=C1c2ccccc2C(=O)c2c1cccc2N1CCN(Cc2ccccc2)CC1` the activation was 48.8% (active).
With `O=C1NC(c2ccc(-c3ccccc3[N+](=O)[O-])o2)C(C(=O)c2ccc(Cl)cc2)C(O)(C(F)(F)F)N1` (stereo not drawn) the activation was 37.4% (active).
For `OC(COCC1COc2ccccc2O1)CN1CCN(c2ccc(F)cc2)CC1` (stereo not drawn), the activation was 80.4% (active).
For `Cc1cccc(C)c1Nc1c(-c2ccccc2O)nc2ncccn12`, the activation was 56.5% (active).
In the case of `O=C(Nc1sc2c(c1-c1nc3ccccc3[nH]1)CCCC2)C1CC1`, the activation is reported as 30.3% (active).
In the case of `Cc1ccc(CCNC(=O)C2CCN(S(=O)(=O)N3CCCC3)CC2)cc1`, the activation is reported as 104% (active).
For `Cc1cc(C)c(NC(=O)C[N+](C)(C)CC(O)COc2cccc3ccccc23)c(C)c1` (stereo not drawn), the activation was 71.5% (active).
